Compound activity (PubChem BioAssay)
L3MBTL1 inh = qHTS Assay for the Inhibitors of L3MBTL1; Lethal(3)malignant brain tumor-like protein 1 (Homo sapiens), Q9Y468; AlphaScreen L3MBTL1–H3K9me1 peptide binding; Potency, µM (titrated, usually from 57.1 µM), for inactives: at the highest dose activity, negative = inhibition, actives largely listed as inhibitors; actives 0.66% (n = 230,000); AID 485360, 2010; note: nearly all actives have a fitted effect of over 60% in size
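First, the protein-peptide complex forms for 30 min at room temperature (L3MBTL1 50 nM, biotinylated H3K9me1 peptide 75 nM). Next, compounds are pin-transferred and incubated 30 min. Finally, AlphaScreen beads are added and read after 30 min.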
BLM inh = qHTS Assay for Inhibitors of Bloom's syndrome helicase (BLM); RecQ-like DNA helicase BLM (Homo sapiens), P54132; recombinant BLM DNA unwinding, fluorescence dequenching; Potency, µM (doses to about 56.1 µM), for inactives: at the top dose activity change, negative = inhibition, hits mostly inhibitors; actives 0.2% (n = 350,000);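 note: plate controls were vehicle for no effect and no enzyme for full effect; nearly all actives have a fitted effect of over 35% in size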
FEN1 inhibitor = qHTS Assay for the Inhibitors of Human Flap endonuclease 1 (FEN1); P39748; Recombinant FEN1 flap cleavage, fluorescence, 15 min; Potency, µM (highest dose often 114 µM), without a hit: at the highest dose activity change, negative = inhibition, hits mostly inhibitors; actives 0.35% (n = 390,000); AID 588795, 2011; note: nearly all actives have a fitted effect of over 65% in size
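With each library titrated from low to high concentration, compounds met 10 nM FEN1 for 15 min at room temperature before 50 nM substrate was added; readings at 0 and 15 min fed four-parameter Hill curve fits.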
WRN helicase inh = qHTS for Inhibitors of WRN Helicase; Potency, µM (top dose mostly 114 µM), without a hit: at the highest dose activity change, negative = inhibition, most hits filed as inhibitors; actives 0.46% (n = 360,000); WRN helicase unwinding, fluorescent forked duplex, kinetic; Bifunctional 3'-5' exonuclease/ATP-dependent helicase WRN (Homo sapiens), Q14191; note: nearly all actives have a fitted effect of over 55% in size
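Kinetic red-fluorescence monitoring (525/598 nm) tracks WRN helicase activity after 100 nM fluorophore-quencher forked duplex and 2 mM ATP are added to 20 nM enzyme pretreated 15 min at room temperature with compound.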
RECQ1 inh-1 = qHTS Assay for Inhibitors of RecQ-Like Dna Helicase 1 (RECQ1); ATP-dependent DNA helicase Q1 (Homo sapiens), P46063; RECQ1 DNA unwinding, red fluorescence kinetic read; Potency, µM (top dose mostly 57.3 µM), inactives show top-dose activity, negative = inhibition, most hits filed as inhibitors; actives 0.54% (n = 240,000); AID 2549, 2010;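 note: plate controls were vehicle for no effect and no enzyme for full effect; nearly all actives have a fitted effect of over 30% in size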
Target sequence (P46063 whole entry, looked up): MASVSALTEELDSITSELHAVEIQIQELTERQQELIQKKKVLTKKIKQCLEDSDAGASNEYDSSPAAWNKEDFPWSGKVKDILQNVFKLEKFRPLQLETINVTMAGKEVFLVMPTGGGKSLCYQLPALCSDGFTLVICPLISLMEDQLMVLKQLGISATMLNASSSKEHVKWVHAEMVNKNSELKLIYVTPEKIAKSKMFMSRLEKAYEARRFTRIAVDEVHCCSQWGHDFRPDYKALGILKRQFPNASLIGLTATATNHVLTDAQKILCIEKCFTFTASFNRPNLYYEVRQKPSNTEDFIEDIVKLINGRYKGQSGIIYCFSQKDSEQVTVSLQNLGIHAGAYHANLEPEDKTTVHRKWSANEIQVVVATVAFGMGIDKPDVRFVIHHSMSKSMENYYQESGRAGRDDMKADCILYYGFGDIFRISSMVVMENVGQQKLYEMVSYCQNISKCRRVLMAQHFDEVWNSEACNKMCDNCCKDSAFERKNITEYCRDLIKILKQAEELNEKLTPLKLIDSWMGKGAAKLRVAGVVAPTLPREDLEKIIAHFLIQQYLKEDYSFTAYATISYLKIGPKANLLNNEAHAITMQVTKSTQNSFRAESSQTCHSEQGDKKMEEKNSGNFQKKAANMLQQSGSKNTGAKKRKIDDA
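RECQ1T1 50 nM; forked duplex (20 bp + 30-nt ss tails) 200 nM, ATP 2 mM final; pH 8.0, 2 mM MgCl2, 2.5 ug/ml poly(dI-dC); 15 min compound preincubation; discontinuous kinetic read over 2 h at RT.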
APEX1 inh = qHTS Assay for Inhibitors of the Human Apurinic/apyrimidinic Endonuclease 1 (APE1) | DNA repair nuclease/redox regulator APEX1 (Homo sapiens), P27695 | actives 0.35% (n = 350,000) | Potency, µM (series often up to 65.8 µM), without a hit: top-dose activity change, negative = inhibition, hits mostly inhibitors | AID 2517, 2012 | recombinant APE1, TAMRA/BHQ-2 abasic DNA cleavage fluorescence;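 note: plate controls were vehicle for no effect and reference inhibitor for full effect; nearly all actives have a fitted effect of over 55% in size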
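0.75 nM APE1 + cpd, 15 min RT; start w/ 50 nM TAMRA/BHQ-2 THF-abasic dsDNA; kinetic fluor 525/598 nm ×3 reads @60 s; Δ(read3−read1); normalized to DMSO and NSC13755 control wells.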
RECQ1 conf = Confirmation qHTS Assay for Inhibitors of RecQ-Like Dna Helicase 1 (RECQ1). shares compounds with RECQ1 inh-1. RECQ1 helicase DNA unwinding, fluorescence. Potency, µM (titrated, usually from 229 µM), inactives show top-dose activity change, negative = inhibition, most hits filed as inhibitors. actives 28% (n = 610). AID 2708, 2010; note: nearly all actives have a fitted effect of over 45% in size
RECQ1 ADP FP = Counterscreen for RECQ1 Inhibitors: ADP Fluorescence Polarization Displacement Assay. shares compounds with RECQ1 inh-1. ADP fluorescence polarization displacement counterscreen. Potency, µM (top dose mostly 228 µM), for the others: top-dose activity change, negative = inhibition, hits mostly inhibitors. actives 27% (n = 530). AID 2711, 2010; note: nearly all actives have a fitted effect of over 45% in size
RECQ1 inh-2 = Confirmation qHTS Assay for Inhibitors of RecQ-Like Dna Helicase 1 (RECQ1) - Round 2 Cherry Picks; shares compounds with RECQ1 inh-1; recombinant RECQ1 DNA unwinding, red fluorescence; Potency, µM (top dose mostly 119 µM), without a hit: at the top dose activity, negative = inhibition, actives largely listed as inhibitors; actives 15% (n = 1,100); AID 504841, 2011; note: nearly all actives have a fitted effect of over 50% in size
* hit, by the source's call; [ ] = dose if it differs, or a comment. Compounds with a hit are over-represented: about 1% of the library has one in this group of screens. Calls come from the whole dose curve; as a rule, active = well fitted curve in the direction sought with a large enough effect; inconclusive = small, poorly fitted or top-dose-only effect, or another doubt; inactive = no such curve, though single readings can be large; an effect the other way counts as inactive or inconclusive. Unless noted, % is set by controls: 0 for no effect and ±100 for the full control effect; potency is the fitted concentration of half-maximal effect.

O=C(COC(=O)c1ccc(Br)o1)Nc1ncc(Cl)cc1Cl was read as BLM inh -15.9%, FEN1 inhibitor -7.8%, WRN helicase inh -26.9%, RECQ1 inh-1 -1.7% and APEX1 inh -9.7%.
`COc1cc(OC)cc(C(=O)NC(C(=O)N2CCc3ccccc3C2)C(C)C)c1` (stereo not given) gave BLM inh -2.0%, FEN1 inhibitor 9.8%, WRN helicase inh 3.7% and APEX1 inh 5.4%[12.4 µM].
`CC(=O)Nc1ccc(S(=O)(=O)NCc2ccc3c(c2)cc(C)n3C)cc1` gave BLM inh -23.8%, FEN1 inhibitor inconclusive, WRN helicase inh inconclusive, RECQ1 inh-1 31.6µM*, APEX1 inh -7.8% and RECQ1 inh-2 50.1µM*.
Screening CC(=O)NC(c1ccco1)c1cc(Cl)c2ccc(N(C)C)nc2c1O (stereo not given) returned L3MBTL1 inh -23.7% and APEX1 inh 1.0%.
Cc1c(C)c2c(c(C)c1O)CCC(C)(COc1ccc(CC3SC(=O)NC3=O)cc1)O2 (stereo not given) was read as BLM inh -18.7%, RECQ1 inh-1 inconclusive, APEX1 inh -4.8% and RECQ1 inh-2 inconclusive.
CC1CC1c1ccc(/C=C(\C#N)C(=O)Nc2cc(Cl)ccc2Cl)o1 (stereo not given) was read as L3MBTL1 inh -11.5%, BLM inh -3.0%, FEN1 inhibitor 1.2%, WRN helicase inh -32.9%, RECQ1 inh-1 3.3% and APEX1 inh -3.4%.
`Cc1ccc(C)c2[nH]c(=O)c(CN(Cc3ccc4c(c3)OCO4)Cc3nnnn3Cc3ccco3)cc12` gave L3MBTL1 inh -6.4%, BLM inh -16.7%, FEN1 inhibitor -1.5%, WRN helicase inh 1.7%, RECQ1 inh-1 22.4µM*, APEX1 inh inconclusive and RECQ1 inh-2 -12.7%.
For O=C(CSc1nnc(-c2ccco2)n1Cc1ccccc1)NCc1ccccc1 the results were L3MBTL1 inh 2.0%, BLM inh 5.7%, FEN1 inhibitor -0.3%, WRN helicase inh 4.8%, RECQ1 inh-1 -4.2% and APEX1 inh -2.1%.
Screening CCc1nn(CCCC(=O)NC2CCCCC2C)c(=O)c2cc3occc3n12 (stereo not given) returned WRN helicase inh 1.8%.
Screening COc1cccc(C2c3c(C)nn(-c4ccc([N+](=O)[O-])cc4)c3N=C3C(=O)Nc4ccccc4N32)c1 (stereo not given) returned L3MBTL1 inh -18.6%, BLM inh -1.0%, FEN1 inhibitor -6.2%, WRN helicase inh 1.4%, RECQ1 inh-1 inconclusive, APEX1 inh 2.7% and RECQ1 inh-2 -11.7%.
Screening COc1cc2c(cc1OC)n(Cc1ccc([N+](=O)[O-])cc1)c(=O)n1nc(-c3ccccc3)nc21 returned BLM inh -0.5% and FEN1 inhibitor 4.6%.
Screening O=C(/C=C/c1ccco1)Nc1sc2c(c1C(=O)O)CCC2 returned L3MBTL1 inh inconclusive, BLM inh 5.3%, FEN1 inhibitor -11.6%, WRN helicase inh -3.2%[11.6 µM], RECQ1 inh-1 35.5µM*, APEX1 inh inconclusive and RECQ1 inh-2 inconclusive.
Screening Cc1ccc(NC(=O)c2ccccc2NS(=O)(=O)c2ccc(Cl)s2)cc1 returned L3MBTL1 inh 8.6%, BLM inh -5.8%, FEN1 inhibitor 7.7%, WRN helicase inh -16.6%[57.1 µM], RECQ1 inh-1 39.8µM*, APEX1 inh 15.9% and RECQ1 inh-2 -17.9%.
Screening NC(=O)C1CCN(c2nc(-c3cccc4sc5ccccc5c34)cs2)CC1 returned APEX1 inh -3.2%.
COc1ccccc1-n1c(SCC(=O)Nc2ccccc2C)nc(O)cc1=O was read as L3MBTL1 inh -1.1%, BLM inh -16.2%, FEN1 inhibitor 8.4%, WRN helicase inh -13.2%[57.1 µM], RECQ1 inh-1 10µM*, APEX1 inh 1.6%, RECQ1 conf 11.4%[114 µM], RECQ1 ADP FP 12.1%[91.9 µM] and RECQ1 inh-2 -7.0%.
Screening COc1ccc(C(=O)N[C@H](C(=O)Nc2cccc(S(=O)(=O)N3CCOCC3)c2)C(C)C)cc1 returned WRN helicase inh 8.2%.
`CNC(=O)C1(C(F)(F)F)CC(CCCO)CCCO1` (stereo not given) gave BLM inh 4.4%, FEN1 inhibitor 1.6%, RECQ1 inh-1 -4.2% and APEX1 inh -2.1%.
`O=C(/C=C/c1cccnc1)c1ccc(NC(=O)c2cccc(Br)c2)cc1` gave L3MBTL1 inh -4.0%, BLM inh -5.9%, FEN1 inhibitor -12.7%, WRN helicase inh -9.1%, RECQ1 inh-1 -7.4% and APEX1 inh -5.3%.
For Cc1cccc(N2C(=O)CCSC23C(=O)N(Cc2ccc(F)cc2)c2ccccc23)c1 (stereo not given) the results were BLM inh -6.7% and FEN1 inhibitor -3.6%.
